# The supplement of paper PMC4466140
# Target: AgAbp1
# Experiment: SPOT peptide array binding signal intensity (averaged, normalized) (arbitrary units (background-subtracted, floor 0; scale differs between SH3 domains)); higher = stronger binding of the SH3 domain to the peptide
# In short: (§1)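 Four yeast species supplied the SH3 domains, which were expressed as GST fusions in E. coli BL21(DE3) and purified on glutathione Sepharose. Incubation with cellulose membranes carrying synthetic 15-mer peptides, cysteines exchanged for serines, ran overnight at 4°C at 10 μg/ml in TBS-based blocking buffer. Binding signal is reported as normalized, background-subtracted spot intensity averaged over replicates, in arbitrary units not shared between domains.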
row,Binder,SPOT peptide array binding signal intensity
1,RKRAPTPPAPSRSEK,639

# Target: AgBbc1
# Experiment: as above
# In short: as §1
row,Binder,SPOT peptide array binding signal intensity
1,RKRAPTPPAPSRSEK,146

# Target: AgBem1-D1
# Experiment: as above
# In short: as §1
row,Binder,SPOT peptide array binding signal intensity
1,RKRAPTPPAPSRSEK,112

# Target: AgBzz1-D1
# Experiment: as above
# In short: as §1
row,Binder,SPOT peptide array binding signal intensity
1,RKRAPTPPAPSRSEK,128

# Target: AgBzz1-D2
# Experiment: as above
# In short: as §1
row,Binder,SPOT peptide array binding signal intensity
1,RKRAPTPPAPSRSEK,98

# Target: AgCyk3
# Experiment: as above
# In short: as §1
row,Binder,SPOT peptide array binding signal intensity
1,RKRAPTPPAPSRSEK,2

# Target: AgFus1
# Experiment: as above
# In short: as §1
row,Binder,SPOT peptide array binding signal intensity
1,RKRAPTPPAPSRSEK,≤ 0

# Target: AgHof1
# Experiment: as above
# In short: as §1
row,Binder,SPOT peptide array binding signal intensity
1,RKRAPTPPAPSRSEK,25

# Target: AgHse1
# Experiment: as above
# In short: as §1
row,Binder,SPOT peptide array binding signal intensity
1,RKRAPTPPAPSRSEK,171

# Target: AgLsb1
# Experiment: as above
# In short: as §1
row,Binder,SPOT peptide array binding signal intensity
1,RKRAPTPPAPSRSEK,253

# Target: AgLsb4
# Experiment: as above
# In short: as §1
row,Binder,SPOT peptide array binding signal intensity
1,RKRAPTPPAPSRSEK,35.5

# Target: AgMyo5
# Experiment: as above
# In short: as §1
row,Binder,SPOT peptide array binding signal intensity
1,RKRAPTPPAPSRSEK,0.5

# Target: AgNbp2
# Experiment: as above
# In short: as §1
row,Binder,SPOT peptide array binding signal intensity
1,RKRAPTPPAPSRSEK,1300

# Target: AgRvs167
# Experiment: as above
# In short: as §1
row,Binder,SPOT peptide array binding signal intensity
1,RKRAPTPPAPSRSEK,4.33

# Target: AgSho1
# Experiment: as above
# In short: as §1
row,Binder,SPOT peptide array binding signal intensity
1,RKRAPTPPAPSRSEK,5

# Target: AgSla1-D1-D2
# Experiment: as above
# In short: as §1
row,Binder,SPOT peptide array binding signal intensity
1,RKRAPTPPAPSRSEK,167

# Target: AgSla1-D3
# Experiment: as above
# In short: as §1
row,Binder,SPOT peptide array binding signal intensity
1,RKRAPTPPAPSRSEK,21.8

# Target: CaAbp1-D1
# Experiment: as above
# In short: as §1
row,Binder,SPOT peptide array binding signal intensity
1,RKRAPTPPAPSRSEK,3830

# Target: CaAbp1-D2
# Experiment: as above
# In short: as §1
row,Binder,SPOT peptide array binding signal intensity
1,RKRAPTPPAPSRSEK,3240

# Target: CaBbc1
# Experiment: as above
# In short: as §1
row,Binder,SPOT peptide array binding signal intensity
1,RKRAPTPPAPSRSEK,426

# Target: CaBem1-D1
# Experiment: as above
# In short: as §1
row,Binder,SPOT peptide array binding signal intensity
1,RKRAPTPPAPSRSEK,306

# Target: CaBzz1-D1
# Experiment: as above
# In short: as §1
row,Binder,SPOT peptide array binding signal intensity
1,RKRAPTPPAPSRSEK,2860

# Target: CaBzz1-D2
# Experiment: as above
# In short: as §1
row,Binder,SPOT peptide array binding signal intensity
1,RKRAPTPPAPSRSEK,3180

# Target: CaCyk3
# Experiment: as above
# In short: as §1
row,Binder,SPOT peptide array binding signal intensity
1,RKRAPTPPAPSRSEK,12

# Target: CaFus1
# Experiment: as above
# In short: as §1
row,Binder,SPOT peptide array binding signal intensity
1,RKRAPTPPAPSRSEK,106

# Target: CaHof1
# Experiment: as above
# In short: as §1
row,Binder,SPOT peptide array binding signal intensity
1,RKRAPTPPAPSRSEK,0.25

# Target: CaHse1
# Experiment: as above
# In short: as §1
row,Binder,SPOT peptide array binding signal intensity
1,RKRAPTPPAPSRSEK,3.25

# Target: CaLsb1
# Experiment: as above
# In short: as §1
row,Binder,SPOT peptide array binding signal intensity
1,RKRAPTPPAPSRSEK,5.5

# Target: CaLsb4
# Experiment: as above
# In short: as §1
row,Binder,SPOT peptide array binding signal intensity
1,RKRAPTPPAPSRSEK,249

# Target: CaMyo5
# Experiment: as above
# In short: as §1
row,Binder,SPOT peptide array binding signal intensity
1,RKRAPTPPAPSRSEK,3.5

# Target: CaNbp2
# Experiment: as above
# In short: as §1
row,Binder,SPOT peptide array binding signal intensity
1,RKRAPTPPAPSRSEK,797

# Target: CaRvs167
# Experiment: as above
# In short: as §1
row,Binder,SPOT peptide array binding signal intensity
1,RKRAPTPPAPSRSEK,27.8

# Target: CaRvs167-3
# Experiment: as above
# In short: as §1
row,Binder,SPOT peptide array binding signal intensity
1,RKRAPTPPAPSRSEK,20.2

# Target: CaSho1
# Experiment: as above
# In short: as §1
row,Binder,SPOT peptide array binding signal intensity
1,RKRAPTPPAPSRSEK,4

# Target: CaSla1-D1-D2
# Experiment: as above
# In short: as §1
row,Binder,SPOT peptide array binding signal intensity
1,RKRAPTPPAPSRSEK,1150

# Target: CaSla1-D3
# Experiment: as above
# In short: as §1
row,Binder,SPOT peptide array binding signal intensity
1,RKRAPTPPAPSRSEK,≤ 0

# Target: ScAbp1
# Experiment: as above
# In short: as §1
row,Binder,SPOT peptide array binding signal intensity
1,RKRAPTPPAPSRSEK,187

# Target: ScBbc1
# Experiment: as above
# In short: as §1
row,Binder,SPOT peptide array binding signal intensity
1,RKRAPTPPAPSRSEK,114

# Target: ScBem1-D1
# Experiment: as above
# In short: as §1
row,Binder,SPOT peptide array binding signal intensity
1,RKRAPTPPAPSRSEK,21.5

# Target: ScBzz1-D1
# Experiment: as above
# In short: as §1
row,Binder,SPOT peptide array binding signal intensity
1,RKRAPTPPAPSRSEK,128

# Target: ScBzz1-D2
# Experiment: as above
# In short: as §1
row,Binder,SPOT peptide array binding signal intensity
1,RKRAPTPPAPSRSEK,26

# Target: ScCyk3
# Experiment: as above
# In short: as §1
row,Binder,SPOT peptide array binding signal intensity
1,RKRAPTPPAPSRSEK,9.5

# Target: ScFus1
# Experiment: as above
# In short: as §1
row,Binder,SPOT peptide array binding signal intensity
1,RKRAPTPPAPSRSEK,≤ 0

# Target: ScHof1
# Experiment: as above
# In short: as §1
row,Binder,SPOT peptide array binding signal intensity
1,RKRAPTPPAPSRSEK,0.75

# Target: ScHse1
# Experiment: as above
# In short: as §1
row,Binder,SPOT peptide array binding signal intensity
1,RKRAPTPPAPSRSEK,762

# Target: ScLsb1
# Experiment: as above
# In short: as §1
row,Binder,SPOT peptide array binding signal intensity
1,RKRAPTPPAPSRSEK,89.5

# Target: ScLsb2
# Experiment: as above
# In short: as §1
row,Binder,SPOT peptide array binding signal intensity
1,RKRAPTPPAPSRSEK,6

# Target: ScLsb3
# Experiment: as above
# In short: as §1
row,Binder,SPOT peptide array binding signal intensity
1,RKRAPTPPAPSRSEK,1010

# Target: ScLsb4
# Experiment: as above
# In short: as §1
row,Binder,SPOT peptide array binding signal intensity
1,RKRAPTPPAPSRSEK,31.5

# Target: ScMyo3
# Experiment: as above
# In short: as §1
row,Binder,SPOT peptide array binding signal intensity
1,RKRAPTPPAPSRSEK,5

# Target: ScMyo5
# Experiment: as above
# In short: as §1
row,Binder,SPOT peptide array binding signal intensity
1,RKRAPTPPAPSRSEK,1.5

# Target: ScNbp2
# Experiment: as above
# In short: as §1
row,Binder,SPOT peptide array binding signal intensity
1,RKRAPTPPAPSRSEK,2100

# Target: ScPex13
# Experiment: as above
# In short: as §1
row,Binder,SPOT peptide array binding signal intensity
1,RKRAPTPPAPSRSEK,30.5

# Target: ScRvs167
# Experiment: as above
# In short: as §1
row,Binder,SPOT peptide array binding signal intensity
1,RKRAPTPPAPSRSEK,544

# Target: ScSho1
# Experiment: as above
# In short: as §1
row,Binder,SPOT peptide array binding signal intensity
1,RKRAPTPPAPSRSEK,172

# Target: ScSla1-D1-D2
# Experiment: as above
# In short: as §1
row,Binder,SPOT peptide array binding signal intensity
1,RKRAPTPPAPSRSEK,1970

# Target: ScSla1-D3
# Experiment: as above
# In short: as §1
row,Binder,SPOT peptide array binding signal intensity
1,RKRAPTPPAPSRSEK,46.5

# Target: SpAbp1-D1
# Experiment: as above
# In short: as §1
row,Binder,SPOT peptide array binding signal intensity
1,RKRAPTPPAPSRSEK,1150

# Target: SpBbc1
# Experiment: as above
# In short: as §1
row,Binder,SPOT peptide array binding signal intensity
1,RKRAPTPPAPSRSEK,≤ 0

# Target: SpBzz1-D1
# Experiment: as above
# In short: as §1
row,Binder,SPOT peptide array binding signal intensity
1,RKRAPTPPAPSRSEK,428

# Target: SpBzz1-D2
# Experiment: as above
# In short: as §1
row,Binder,SPOT peptide array binding signal intensity
1,RKRAPTPPAPSRSEK,157

# Target: SpCyk3
# Experiment: as above
# In short: as §1
row,Binder,SPOT peptide array binding signal intensity
1,RKRAPTPPAPSRSEK,≤ 0

# Target: SpHof1
# Experiment: as above
# In short: as §1
row,Binder,SPOT peptide array binding signal intensity
1,RKRAPTPPAPSRSEK,140

# Target: SpHof1-2
# Experiment: as above
# In short: as §1
row,Binder,SPOT peptide array binding signal intensity
1,RKRAPTPPAPSRSEK,5.75

# Target: SpHof1-3
# Experiment: as above
# In short: as §1
row,Binder,SPOT peptide array binding signal intensity
1,RKRAPTPPAPSRSEK,486

# Target: SpHse1
# Experiment: as above
# In short: as §1
row,Binder,SPOT peptide array binding signal intensity
1,RKRAPTPPAPSRSEK,123

# Target: SpLsb1
# Experiment: as above
# In short: as §1
row,Binder,SPOT peptide array binding signal intensity
1,RKRAPTPPAPSRSEK,39.2

# Target: SpLsb4
# Experiment: as above
# In short: as §1
row,Binder,SPOT peptide array binding signal intensity
1,RKRAPTPPAPSRSEK,1110

# Target: SpMyo1
# Experiment: as above
# In short: as §1
row,Binder,SPOT peptide array binding signal intensity
1,RKRAPTPPAPSRSEK,4.5

# Target: SpNbp2
# Experiment: as above
# In short: as §1
row,Binder,SPOT peptide array binding signal intensity
1,RKRAPTPPAPSRSEK,67.5

# Target: SpPex13
# Experiment: as above
# In short: as §1
row,Binder,SPOT peptide array binding signal intensity
1,RKRAPTPPAPSRSEK,≤ 0

# Target: SpRvs167
# Experiment: as above
# In short: as §1
row,Binder,SPOT peptide array binding signal intensity
1,RKRAPTPPAPSRSEK,450

# Target: SpSla1-D1-D2
# Experiment: as above
# In short: as §1
row,Binder,SPOT peptide array binding signal intensity
1,RKRAPTPPAPSRSEK,199

# Target: SpSla1-D3
# Experiment: as above
# In short: as §1
row,Binder,SPOT peptide array binding signal intensity
1,RKRAPTPPAPSRSEK,≤ 0
